G9a block – inhibitors of human histone lysine methyltransferase G9a; Q96KQ7; G9a H3K9 monomethylation, AlphaScreen, 2 h; Potency, µM (series often up to 102 µM), usual class: inhibitors; actives 8.8% (n = 350,000); note: nearly all actives have a fitted effect of over 75% in size
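AlphaScreen detection with an anti-monomethyl H3K9 antibody quantified product after a 2 h room-temperature reaction containing 500 nM biotinylated H3K9 peptide, 20 µM SAM and 20 nM enzyme, which had been preincubated 15 min with compound.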
JMJD2A Tudor – JMJD2A Tudor domain (human) inhibition; Potency, µM (highest dose often 114 µM), hits mostly inhibitors; O75164; actives 4.4% (n = 390,000); AlphaScreen JMJD2A-Tudor / H3K4me3 peptide binding; note: nearly all actives have a fitted effect of over 50% in size
BAZ2B block – blocks human BAZ2B | Q9UIF8 | AlphaScreen BAZ2B-H3K14Ac peptide displacement | Potency, µM (titrated, usually from 114 µM), most hits filed as inhibitors | actives 4.4% (n = 360,000); note: nearly all actives have a fitted effect of over 60% in size
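Protein-peptide AlphaScreen: BAZ2B 50 nM, b-H3K14Ac 50 nM, 1x PBS pH 7.4 + 0.01% Tween-20. Preincubation 30 min RT; cpd 30 min RT (top 110 uM); beads 20 min RT, light-protected.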
Sfp PPTase inh – blocks B. subtilis Sfp PPTase activity; Potency, µM, actives largely listed as inhibitors; Q9F4F7; Biochemical Sfp PPTase activity, qHTS; actives 3.5% (n = 310,000);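 note: the enzyme is Sfp with the accession as filed and its product quenches rhodamine fluorescence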
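Compounds were incubated with enzyme (final 15 nM) for 15 min at room temperature before substrate addition started the reaction. Fluorescence at 525 nm excitation, 598 nm emission was recorded immediately and after 30 minutes.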
HP1b binding inh – inhibitors of HP1-beta chromodomain binding to methylated histone tails. AlphaScreen HP1-beta / biotin-H3K9me3 peptide binding. Potency, µM (highest dose often 114 µM), actives largely listed as inhibitors. actives 0.56% (n = 390,000); note: nearly all actives have a fitted effect of over 70% in size
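AlphaScreen: HP1-beta (50 nM) preformed 30 min with biotin-H3(1-18)K9me3 peptide (50 nM) in PBS pH 7.4, 0.01% Tween-20. Compound added for 30 min at RT, then streptavidin donor/nickel chelate acceptor beads (10 ug/mL) for 30 min.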
Large screens that a line does not name were inactive; ! = not active in a repeat. This is a sample that favours compounds with a hit; in the whole collection about 12% have one here. Calls come from the whole dose curve; as a rule, active = well fitted curve in the direction sought with a large enough effect; inconclusive = small, poorly fitted or top-dose-only effect, or another doubt; inactive = no such curve, though single readings can be large; an effect the other way counts as inactive or inconclusive.

COc1ccccc1N1CCN(C(=O)COc2cc(C)ccc2C)CC1	JMJD2A Tudor 20µM, HP1b binding inh inconclusive
COC(=O)c1cccc(Nc2c(-c3ccc(O)c(OC)c3)nc3nc[nH]n23)c1	G9a block inconclusive, HP1b binding inh inconclusive (no result: Sfp PPTase inh)
COc1ccc(-c2c3c(=O)n(C)c(=O)n(C)c3cn2-c2ccc(O)cc2)cc1	BAZ2B block 79µM, HP1b binding inh inconclusive
COc1ccc(Cl)cc1NC(=O)CN(C)C(=O)Cc1ccsc1	G9a block 28µM (no result: Sfp PPTase inh)
CSc1ccc(S(=O)(=O)NCC(=O)OC(C)C(=O)NCc2ccccc2)cc1[N+](=O)[O-] (centres undefined)	none (no result: Sfp PPTase inh)
COc1ccc(S(=O)(=O)N2CCN(c3ccccn3)CC2)c(OC)c1	none
CCC(C)Nc1nc(N)c([N+](=O)[O-])c(N2CCCCCC2)n1 (centres undefined)	JMJD2A Tudor inconclusive, BAZ2B block 50µM
C=CCn1c(CCn2c3ccccc3c3ccccc32)n[nH]c1=S	G9a block inconclusive
CC(=O)C1=C(O)C(=O)N(CC(=O)O)C1c1ccccc1Cl (centres undefined)	G9a block 50µM, JMJD2A Tudor inconclusive, BAZ2B block 71µM
Cc1ccc(-c2nc(SCC(=O)N(C)C3CCS(=O)(=O)C3)[nH]c2-c2ccc(C)cc2)cc1 (centres undefined)	G9a block inconclusive, JMJD2A Tudor inconclusive, BAZ2B block 50µM
COc1ccc(C(=O)NC(=O)CSc2nc3nc(C)cc(C)n3n2)cc1	none (no result: G9a block, BAZ2B block, Sfp PPTase inh)
O=C(COC(=O)c1cccs1)Nc1nc(-c2ccccc2)cs1	G9a block 40µM
CCC1CCCCN1C(=O)COc1ccccc1NC(C)=O (centres undefined)	G9a block 44.7µM
CCn1c(SCC(=O)Nc2ccc3c(c2)OCCO3)nnc1C1CC1	none
COc1ccc(-n2c(C)cc(/C=N/Nc3nnc(C)n3N)c2C)cc1	G9a block 11µM, JMJD2A Tudor inconclusive, BAZ2B block inconclusive, Sfp PPTase inh 32µM
CCOC(=O)CSc1nc2ccc(N)cc2s1	G9a block 31.6µM
O=C(Cc1cccs1)Nc1nc(-c2ccccc2)cs1	none
O=C(C1CCCCC1)N1CCCC(c2nc3c(nnn3Cc3ccccc3)c(=O)[nH]2)C1 (centres undefined)	none
Cc1nnc(SCC(=O)c2ccc([N+](=O)[O-])cc2)s1	Sfp PPTase inh 50µM
O=C(Nc1ccccc1)c1sccc1Oc1ccc([N+](=O)[O-])cc1F	G9a block 28µM, JMJD2A Tudor inconclusive, BAZ2B block 25µM
COc1cccc(CC(=O)Nc2ccc3nc(Nc4cccc(C(F)(F)F)c4)cc(C)c3c2)c1	none (no result: Sfp PPTase inh)
Cc1cc(=O)[nH]c(SCC(=O)Nc2nc(-c3ccccc3)cs2)n1	G9a block 50.1µM, BAZ2B block inconclusive
C=CCn1c(SCC(=O)O)nnc1-c1cccc(Cl)c1	none
CC(=C/c1ccccc1)/C=N/NC(=O)c1ccc2nc[nH]c2c1	none
CC(=O)c1ccc(-c2ccc(C(=O)N3CCN(c4ccc(F)cc4)CC3)o2)cc1	G9a block 32µM, JMJD2A Tudor inconclusive (no result: BAZ2B block)
CC1CN2C(CCC(C)C2c2ccc(Br)cc2)C(=O)O1 (centres undefined)	none (no result: G9a block, JMJD2A Tudor, BAZ2B block, HP1b binding inh)
CCc1ccccc1NC(=O)CSc1ncc(S(=O)(=O)c2ccc(C(C)C)cc2)c(N)n1	JMJD2A Tudor 20µM (no result: Sfp PPTase inh)
CCOc1ccccc1NC(=O)C1C2C=CC(O2)C1C(=O)O (centres undefined)	G9a block inconclusive, BAZ2B block inconclusive, Sfp PPTase inh inconclusive
COc1ccc(CC(=O)Nc2ccc(S(=O)(=O)Nc3nccs3)cc2)cc1	JMJD2A Tudor inconclusive
CCOC(=O)c1sc(N)c(C(N)=O)c1C	G9a block 39.8µM, Sfp PPTase inh 31.6µM (no result: BAZ2B block)
COc1ccc(CNc2ccnc(-c3cccc(NS(C)(=O)=O)c3)n2)c(OC)c1	none (no result: JMJD2A Tudor, BAZ2B block, HP1b binding inh)
CCOC(=O)C1=C(C)OC(N)=C(C#N)C1c1cc2c(cc1Br)OCO2 (centres undefined)	G9a block inconclusive
O=C(CCN1N=C(c2ccccc2)CCC1=O)NCCCN1CCOCC1	G9a block 50.1µM
CCN(CC)c1ccc(C(=C2C=CC(=[N+](CC)CC)C=C2)c2ccc(N(CC)CC)cc2)cc1	JMJD2A Tudor 1.3µM, HP1b binding inh 2.8µM (no result: G9a block, BAZ2B block, Sfp PPTase inh)
Cc1cccc(OCCOCCN2CCNCC2)c1C	none
COc1ccccc1N1CCN(C(=O)COc2ccc(C)cc2Br)CC1	G9a block inconclusive
COc1ccccc1Nc1nc2c(s1)CCC2	G9a block 25µM, Sfp PPTase inh 40µM
CCc1ccc(S(=O)(=O)/N=C2\C=C(Nc3ccc(O)cc3)C(=O)c3ccccc32)cc1	G9a block 7.1µM, JMJD2A Tudor 7.1µM, BAZ2B block 8.9µM, HP1b binding inh 10µM
CC(=O)NCC(=O)OCC(=O)c1ccccc1	none
CCN1CCN(Cc2ccc(NC(=O)c3ccc(C)c(NC(=O)c4cc(-c5ccc(Br)cc5)n[nH]4)c3)cc2C(F)(F)F)CC1	G9a block inconclusive, JMJD2A Tudor inconclusive, BAZ2B block inconclusive, Sfp PPTase inh 79µM
CCOC(=O)C(Cc1ccnc2ccccc12)=NO	none (no result: G9a block, BAZ2B block, Sfp PPTase inh)
Cc1cc(C(=O)CSc2nncs2)c(C)n1-c1ccc2c(c1)OCO2	G9a block inconclusive, JMJD2A Tudor inconclusive, BAZ2B block 44.7µM, HP1b binding inh inconclusive
COc1ccc(OC)c(NC(=O)c2cnn(-c3ccc(C)cc3)c2C2CCNCC2)c1	G9a block inconclusive, JMJD2A Tudor 79µM, BAZ2B block inconclusive (no result: Sfp PPTase inh)
CCCOc1ccc(-c2nonc2NC(=O)c2oc3ccc(Cl)cc3c2C)cc1OCCC	none (no result: Sfp PPTase inh)
COc1cc(NS(C)(=O)=O)ccc1Cc1c2ccccc2nc2ccccc12	none (no result: G9a block, JMJD2A Tudor, BAZ2B block, HP1b binding inh)
CCN(CC(=O)Nc1ccccc1C(F)(F)F)C(=O)/C=C/c1ccc(Cl)c([N+](=O)[O-])c1	G9a block 17.8µM (no result: Sfp PPTase inh)
CC1(C)Cc2c(c(N3CCOCC3)nc3sc4c(NCc5ccco5)nnnc4c23)CS1	G9a block 17.8µM, Sfp PPTase inh inconclusive
CC(=O)O[C@]1(C)CC[C@]23CC1C(C)(C)C2CC[C@@H]3C (some centres undefined)	none (no result: G9a block, JMJD2A Tudor, BAZ2B block, HP1b binding inh)
CN(C)CC(C)(C)CNS(=O)(=O)c1ccc(Cl)cc1	none (no result: BAZ2B block)
CCCc1c(C(=O)OCC)sc(N)c1C#N	G9a block inconclusive, BAZ2B block inconclusive, Sfp PPTase inh 63.1µM, HP1b binding inh inconclusive

Source: PubChem (National Center for Advancing Translational Sciences (NCATS))
